# Laboratory results from PubChem BioAssay (NCI).
# This is part of a sample that, as a whole, favours compounds with a hit. Of some 83,000 tested, about 20% had one in any assay.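 Compound tested at a single concentration for 48 hours in 96-well plates; a percent growth value below 10 was scored as active.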 Values without a mark were called inactive. The source made the active and inactive calls.
# Assays:
# Assay in all cases: NCI-60 one-dose screen, 48 h (100 = growth as untreated, 0 = no growth, -100 = all killed)
# Conditions in all cases: 10 µM unless noted
# BT-549 breast = test system: BT-549 breast
# MDA-MB-435 melanoma = test system: MDA-MB-435 melanoma
# SW-620 colon = test system: SW-620 colon
# HCT-116 colon = test system: HCT-116 colon
# HCC-2998 colon = test system: HCC-2998 colon
# KM12 colon = test system: KM12 colon
# MCF7 breast = test system: MCF7 breast
SMILES,growth (BT-549 breast),growth (MDA-MB-435 melanoma),growth (SW-620 colon),growth (HCT-116 colon),growth (HCC-2998 colon),growth (KM12 colon),growth (MCF7 breast)
C#Cc1nc(C2=C(C)C(O)/C(=N/O)C2)cs1 (stereo not drawn),111%,95.6%,123%,100%,117%,42.9%,
Cc1cc2nc3c4cc(Cl)ccc4n(CC(=O)NCCN(C)C)c3nc2cc1C,88.1%,67.9%,-80.8% (active),,82.6%,86.2%,-19.8% (active)
COc1ccc(COc2ccc(/C=C3/C(=O)Nc4cc(Cl)ccc43)cc2)cc1,102%,97.6%,95.7%,101%,100%,101%,
O=C(O)CCCCCN1C(=O)/C(=C/c2ccc(O)c(O)c2)SC1=S,101%,103%,111%,,115%,105%,90.5%
CCOC(=O)c1c(Nc2ccccc2)nn2c(N)c(C#N)c(-c3ccc(F)cc3)nc12,98.7%,81.2%,86.5%,87.4%,110%,87.3%,
Clc1ccc2c(NCCCn3ccnc3)c3oc4ccccc4c3nc2c1,81.2%,32.2%,21.5%,14%,40.8%,30.1%,
COc1ccc(-c2nc3ccc(-c4nnc(SCC(=O)Nc5ccc(C(=O)/C=C/c6ccccc6)cc5)o4)cc3[nH]2)cc1OC,94.1%,106%,104%,89.7%,123%,99%,
N/C(=N\c1nc2c(Cl)cc(Cl)cc2s1)C(Cl)(Cl)Cl,110%,75.6%,60.6%,51%,-1.09% (active),1.36% (active),
CN(C)c1ccc(/C=c2\sc3nc4ccccc4n3c2=O)cc1,118%,101%,102%,,107%,104%,70.3%
COc1ccc(C(=O)/C=C/c2ccc(OCc3ccc(C)cc3)c(OC)c2)cc1OC,73.2%,82.6%,45.5%,,91.1%,51.5%,25.9%
Cc1cc2nc3c4cc(Cl)ccc4n(CC(=S)NCCN(C)C)c3nc2cc1C,75%,-92.4% (active),-91.4% (active),-94.2% (active),-82.9% (active),-60.2% (active),
COc1cc2nc(-c3ccc(Cl)cc3)cc(OCCCNCC3CCCO3)c2cc1OC (stereo not drawn),87.7%,12.4%,54.3%,25.1%,70.6%,39.8%,
COc1cc(/C=C/C(=O)c2ccc(F)cc2)ccc1Oc1nc(NCCO)nc(N2CCOCC2)n1,86.3%,48%,0.783% (active),,103%,27.3%,10.2%
C=CCn1c(SCC(=O)c2ccccc2)nnc1-c1c[nH]c2ccccc12,109%,105%,96.1%,97.5%,111%,112%,
Cc1sc2nc(NCc3ccccc3Cl)[nH]c(=O)c2c1C,99.8%,92.6%,102%,49.7%,115%,91%,
Nc1c(C(=O)c2ccc(Br)cc2)oc2nc(-c3cnccn3)cc(-c3cccs3)c12,103%,102%,98.8%,,113%,99.8%,77.6%
COc1ccc(CNS(=O)(=O)/N=C2\NC(=O)NC2=C(Cl)Cl)cc1,-8.05% (active),-3.14% (active),27.2%,,,17.1%,18.2%
C/C(=C(/c1ccc(Cl)cc1)c1ccc(OCCN)cc1)c1ccc(C)cc1,117%,97.3%,93.5%,,111%,103%,102%
Nc1cc(-c2c[nH]c3ccc(Cl)cc23)nc2cc(-c3c[nH]c4ccc(Cl)cc34)nn12,87.5%,57.7%,15.7%,27.7%,20.1%,12.7%,
COC(=O)C(Cc1ccccc1)NS(=O)(=O)/N=C1\NC(=O)NC1=C(Cl)Cl (stereo not drawn),95.6%,105%,98.9%,77.3%,113%,9.49% (active),
O=C(CN1C(=O)/C(=C/c2ccccc2)SC1=S)N1CCOCC1,97.5%,96.2%,87.2%,98.3%,112%,100%,

SMILES,growth (BT-549 breast),growth (MDA-MB-435 melanoma),growth (SW-620 colon),growth (HCT-116 colon),growth (HCC-2998 colon),growth (KM12 colon),growth (MCF7 breast)
COc1ccc(C(=O)/C=C/c2ccc(OCc3ccc(Cl)cc3)c(OC)c2)cc1OC,62.1%,79.4%,43.1%,20.8%,84.3%,54.9%,
O=C(N/N=C/c1ccc([N+](=O)[O-])s1)c1[nH]c2ccc(Br)cc2c1-c1ccccc1,-19% (active),-35.3% (active),3.34% (active),-7.92% (active),0.797% (active),12.8%,
Cc1cc(=O)oc2cc(OCCCOc3ccc(/C=C/C(=O)Nc4ccc(Cl)cc4)cc3)ccc12,64.4%,61.1%,27.2%,64.8%,69.6%,,
COc1cc(OC)c(C2C(Cl)C(=O)N2Nc2ncnc3ccccc23)cc1OC (stereo not drawn),89.6%,96.2%,108%,96.5%,111%,101%,
OC1CCN(CCCOc2c3ccccc3nc3c2oc2ccc(Cl)cc23)CC1,57.1%,-40.6% (active),2.39% (active),,21.9%,1.06% (active),2.99% (active)
NS(=O)(=O)c1ccc(Nc2nc(SCC(=O)c3ccc(Cl)cc3)nc3ccccc23)cc1,112%,97.5%,93.3%,,123%,87%,83%
COc1ccccc1C(=O)CSc1nc(Nc2ccc(S(N)(=O)=O)cc2)c2ccccc2n1,111%,90.4%,98.1%,,103%,78.4%,44.6%
COc1cc(/C=C/C(=O)c2cc(OC)c(OC)c(OC)c2)ccc1Oc1nc(NCCO)nc(N2CCOCC2)n1,-25.1% (active),4.93% (active),-33.6% (active),-79.3% (active),-17.5% (active),-44.6% (active),
N#Cc1c(-c2ccc(Cl)cc2)nc(SCc2ccccc2)nc1N1CCNCC1,90.5%,71.4%,-50.2% (active),-74.3% (active),-37.3% (active),39.6%,
COc1ccc(-c2nn3c(-c4ccccc4F)nnc3s2)cc1,50.9%,-4.46% (active),34.4%,,70%,31.8%,
CSc1ccc2c(c1)N(C(=O)/C(C#N)=C/c1c[nH]c3ccccc13)c1ccccc1S2,55.8%,11.7%,34.5%,,,24.5%,23.1%
Cc1cc(C(=O)Nc2sc3c(c2C(N)=O)CCC(=O)C3)ccc1OCCN1CCCCC1,129%,103%,86.5%,,,88.7%,95.3%
COc1ccc(NC(=O)c2sc3nc(-c4cnccn4)cc(-c4cccs4)c3c2N)cc1,42.4%,71.5%,65.2%,61.9%,67.5%,61%,
CN1CCc2c(sc3ncnc(N/N=C/c4ccc(Cl)c(Cl)c4)c23)C1,42.2%,11.6%,-68.4% (active),-64.5% (active),-47.9% (active),22.8%,
Clc1ccc2oc3c(NCCCn4ccnc4)c4ccccc4nc3c2c1,76.9%,26.7%,16.9%,11.2%,55.2%,30.9%,
c1ccc2c(NCCCN3CCOCC3)c3oc4ccccc4c3nc2c1,3.61% (active),-11.9% (active),,-20.1% (active),-28% (active),2.04% (active),0.0447% (active)
OC1CCN(CCCOc2c3ccc(Cl)cc3nc3c2oc2ccc(Cl)cc23)CC1,46.6%,-70.4% (active),,12.3%,36.8%,-74.3% (active),
COc1cc(/C=C/C(=O)c2ccc(Cl)cc2)ccc1Oc1nc(NCCO)nc(N2CCOCC2)n1,100%,109%,,93.1%,100%,106%,67%
COc1ccc(NC2=C(Cl)C(=O)C(C)=C(C)C2=O)cc1OC,108%,103%,,96.4%,,55.2%,77.8%
O=C1Nc2ccccc2Oc2ccc(S(=O)(=O)CC3CO3)cc21 (stereo not drawn),25%,46.3%,,46.3%,71.9%,,18.1%
